The source of these data is PubChem BioAssay.

In assay [1] the target is ATP-dependent translocase ABCB1 (Homo sapiens) (UniProt P08183). The experiment in a line: MDR1 (ABCB1) efflux transporter inhibition, cell-based (AID 377; in the data active means fluorescence slope change above about 50%). The following applies: MDR1-expressing cells, fluorescent substrate accumulation slope; stronger effect = higher value; concentration not given here.
Assay [2] is described as follows: circadian clock period modulators, cell-based, LOPAC library, luminescence reporter (AID 2774; call rule not given here;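 further: values are relative to mean of DMSO wells on each plate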). Conditions: circadian reporter cells, at 7 µM, actives lie on both sides.
The test system of assay [3] is Hepatitis C virus NS3 helicase. The assay can be described thus: HCV NS3 helicase inhibitors, primary screen, biochemical, fluorescence polarization, LOPAC1280 library (AID 687035; in the data active means inhibition above about 37%). The following applies: Purified HCV NS3 helicase, Cy5-dT15 ssDNA binding fluorescence polarization; stronger effect = higher value; concentration not given here.
The nature of assay [4]: Cy5 fluorescence quenching or enhancement artefacts, artefact control for HCV NS3 helicase inhibitor project, biochemical, LOPAC1280 (AID 687037; call rule not given here). Conditions: Cy5-DNA-NS3h complex fluorescence interference counterscreen. (Counterscreens check selectivity or assay interference.)
A short description of assay [5]: growth inhibition of DIPG glioma cells, dose response, cell-based, SU-DIPG-XVII, MIPE5.0, CellTiter-Glo, qHTS (AID 1347060).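 On AC50: cells exposed to compound for 48 hours before viability readout.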 Conditions: SU-DIPG-XVII viability, CellTiter-Glo ATP luminescence.
The nature of assay [6]: growth inhibition of DIPG glioma cells, dose response, cell-based, SU-DIPG-XIII, MIPE5.0, CellTiter-Glo, qHTS (AID 1347064; cut-off not given, nearly all actives have AC50 up to about 23 µM;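 on AC50: cells exposed to compound for 48 hours before the viability read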). The following applies: SU-DIPG-XIII viability, CellTiter-Glo ATP luminescence. Background: ATP-based viability assays read luminescence as a measure of living cells.
Assay [7] can be described thus: viability loss in pontine glioma line – cell-based, SU-DIPG-XXV, MIPE5.0, CellTiter-Glo, qHTS, dose response (AID 1347065).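 Further: cells exposed to compound for 48 hours before ATP readout.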 The following applies: CellTiter-Glo ATP luminescence.
Assay [8] is described as follows: JHH-DIPG-1 glioma cell viability, MIPE5.0 library, CellTiter-Glo luminescence, qHTS (AID 1347067).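 Further: cells exposed to compound for 48 hours before readout.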 Conditions: JHH-DIPG-1 glioma viability, CellTiter-Glo ATP luminescence.
Assay [9] can be described thus: SU-DIPG-XXV glioma cell viability, MIPE5.0 library, qHTS (AID 1347068; cut-off not given, nearly all actives have IC50 up to about 30 µM;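 on IC50: cells exposed to compound for 48 hours before viability readout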).
Assay [10] is described as follows: phospholipid biosynthesis inhibitors in animal cells, primary screen, cell-based, LOPAC library, screen 4 (AID 1347384; call rule not given here). The following applies: phospholipid biosynthesis inhibition screen, at 10 µM.
Assay [11] is described as follows: reducers of polyQ inclusions in PC12 cells, cell-based, NGF-treated PC12, GFPQ80 (AID 1614).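 Further: lower means fewer inclusions and 0 means no inclusions at all.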 The following applies: PC12 NGF-treated GFP-polyQ80 inclusion reduction.
Assay [12] in a line: growth inhibition of DIPG glioma cells, dose response, cell-based, JHH-DIPG-1, MIPE4.0, CellTiter-Glo, qHTS (AID 1347062; cut-off not given, nearly all actives have AC50 up to about 27 µM;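 on AC50: cells exposed to compound for two days before readout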). Conditions: JHH-DIPG-1 viability, CellTiter-Glo ATP luminescence.
Assay [13] can be described thus: SU-DIPG-VI glioma cell viability, MIPE4.0 library, CellTiter-Glo luminescence, qHTS (AID 1347066; cut-off not given, nearly all actives have AC50 up to about 30 µM;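 further: cells exposed to compound for 48 hours before readout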). Conditions: CellTiter-Glo ATP luminescence.
Assay [14] deals with Neuropilin-2 / VEGF-C interaction (human). The assay can be described thus: inhibitors of NRP2–VEGF-C binding, biochemical, microplate binding format, z-score (AID 743281; call rule not given here). The following applies: microplate NRP2/VEGF-C binding assay; stronger effect = lower value.
A short description of assay [15]: modifiers of HSF1 nuclear foci, imaging, Selleck Cancer Library (AID 1347162; in the data active means plate-normalised HSF1 focus index below about 0.46). Conditions: human cells, at 10 µM; SSMD: measured here: HSF1 foci SSMD mean; cell count: measured here: cell number; plate-normalised HSF1 focus index: stronger effect = lower value.
The nature of assay [16]: growth inhibition of DIPG glioma cells, dose response, cell-based, SU-DIPG-XIII, MIPE4.0, CellTiter-Glo, qHTS (AID 1347061; cut-off not given, nearly all actives have AC50 up to about 37 µM;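 further: cells exposed to compound for 48 hours before readout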). The following applies: SU-DIPG-XIII viability, CellTiter-Glo ATP luminescence.
Assay [17] can be described thus: growth inhibition of DIPG glioma cells, dose response, cell-based, SU-DIPG-IV, MIPE4.0, CellTiter-Glo, qHTS (AID 1347063; cut-off not given, nearly all actives have AC50 up to about 30 µM;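 further: compound exposure lasted 48 hours before the viability readout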). The following applies: SU-DIPG-IV viability, CellTiter-Glo ATP luminescence.

Results filed as inconclusive are left out. Active and inactive are the calls of the source. Unless noted, cut-off not given; nearly all actives show AC50 up to about 26 µM.

ATP-dependent translocase ABCB1 (Homo sapiens), sequence (P08183 whole entry, looked up): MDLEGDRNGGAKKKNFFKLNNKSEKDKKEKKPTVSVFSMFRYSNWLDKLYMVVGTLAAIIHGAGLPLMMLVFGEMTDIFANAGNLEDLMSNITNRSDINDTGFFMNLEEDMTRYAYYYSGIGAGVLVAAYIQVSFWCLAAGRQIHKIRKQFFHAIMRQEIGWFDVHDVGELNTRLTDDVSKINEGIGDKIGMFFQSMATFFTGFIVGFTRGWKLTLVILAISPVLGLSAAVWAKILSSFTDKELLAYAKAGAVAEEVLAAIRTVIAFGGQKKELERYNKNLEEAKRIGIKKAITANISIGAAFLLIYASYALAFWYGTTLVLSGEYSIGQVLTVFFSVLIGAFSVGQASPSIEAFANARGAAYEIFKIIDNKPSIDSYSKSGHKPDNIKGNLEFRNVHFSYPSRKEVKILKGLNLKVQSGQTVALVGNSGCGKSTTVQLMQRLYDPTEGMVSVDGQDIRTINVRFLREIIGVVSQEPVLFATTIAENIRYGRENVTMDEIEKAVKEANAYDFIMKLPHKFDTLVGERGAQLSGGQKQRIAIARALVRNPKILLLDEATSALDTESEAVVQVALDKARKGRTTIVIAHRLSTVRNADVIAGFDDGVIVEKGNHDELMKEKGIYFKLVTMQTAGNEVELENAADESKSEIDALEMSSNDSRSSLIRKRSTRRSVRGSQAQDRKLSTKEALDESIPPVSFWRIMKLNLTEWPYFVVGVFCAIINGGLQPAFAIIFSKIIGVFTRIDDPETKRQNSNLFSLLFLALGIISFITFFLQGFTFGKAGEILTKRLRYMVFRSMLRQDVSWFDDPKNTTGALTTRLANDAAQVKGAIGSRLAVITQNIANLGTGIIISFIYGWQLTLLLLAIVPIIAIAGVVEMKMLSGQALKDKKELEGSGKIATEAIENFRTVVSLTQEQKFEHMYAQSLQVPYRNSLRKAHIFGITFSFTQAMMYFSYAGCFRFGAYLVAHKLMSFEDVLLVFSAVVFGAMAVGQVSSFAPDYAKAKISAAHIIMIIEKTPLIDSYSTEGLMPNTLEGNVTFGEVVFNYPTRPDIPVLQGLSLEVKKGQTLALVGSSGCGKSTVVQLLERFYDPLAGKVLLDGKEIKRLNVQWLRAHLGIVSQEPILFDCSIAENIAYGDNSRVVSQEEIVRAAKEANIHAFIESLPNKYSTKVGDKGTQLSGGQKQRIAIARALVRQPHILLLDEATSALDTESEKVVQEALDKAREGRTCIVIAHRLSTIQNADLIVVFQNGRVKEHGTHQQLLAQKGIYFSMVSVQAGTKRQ

The term inhibition denotes the change of the read-out against control, counted positive when it falls. `COc1ccc([C@@H]2Sc3ccccc3N(CCN(C)C)C(=O)[C@@H]2OC(C)=O)cc1`: in assay [1], the fluorescence slope change is 71.5% (active). Moreover, in assay [2], the period change is 0.035 h (inactive). The inhibition in assay [3] was -1% (inactive). Also, the fluorescence ratio (interference) in assay [4] was 1.1 (inactive). The call in [5], in assay [6], in assay [7], in [8], in assay [9] and in assay [10] was inactive.

Turning to `CN(C)c1ccc(O)c2c1C[C@H]1C[C@H]3[C@H](N(C)C)C(=O)C(C(N)=O)=C(O)[C@@]3(O)C(=O)C1=C2O`, in assay [1], the fluorescence slope change is 103% (active). The compound also yielded an inclusion score in assay [11] of 0. Moreover, the call in assay [12], in [13], in [8] and in [9] was inactive.

With `c1ccc(-c2ccc(C(c3ccccc3)n3ccnc3)cc2)cc1` (configuration not stated), in [14], the z-score is -0.348 (inactive).

Turning to `CCCCCCCCCCC[C@@H](C[C@@H]1OC(=O)[C@H]1CCCCCC)OC(=O)[C@H](CC(C)C)NC=O`, the z-score in assay [14] is -1.43 (inactive).

Turning to `C[C@]12CCC(=O)C=C1CC[C@@H]1[C@@H]2[C@@H](O)C[C@@]2(C)[C@H]1CC[C@]2(O)C(=O)COC(=O)CCC(=O)O`, the period change in assay [2] was -0.475 h (inactive).

On to `C[C@]12CCC(=O)C=C1CC[C@@H]1[C@@H]2[C@@H](O)C[C@@]2(C)[C@H]1CC[C@]2(O)C(=O)CO`, for which the period change in assay [2] is -0.16 h (inactive). Besides, the inhibition in assay [3] is -3% (inactive). Moreover, the fluorescence ratio (interference) in assay [4] is 1 (inactive). Moreover, the compound was classed as inactive in assay [5], in assay [12], in assay [6], in assay [7], in [13] and in [8]. The result in [9] and in assay [10] was inactive. The compound further showed an SSMD in [15] of 2.5. The compound also yielded a cell count in assay [15] of 6980. For the same compound, in assay [15], the plate-normalised HSF1 focus index is 1.13 (inactive).

Regarding `Nc1nc2ncc(CNc3ccc(C(=O)N[C@@H](CCC(=O)O)C(=O)O)cc3)nc2c(=O)[nH]1`, the fluorescence slope change in assay [1] was 5.4% (inactive). This compound also came in with an inclusion score in assay [11] of 1.5.

With `CC(=O)[C@H]1CC[C@H]2[C@@H]3C[C@H](C)C4=CC(=O)CC[C@]4(C)[C@H]3[C@@H](O)C[C@]12C`, the fluorescence slope change in [1] was 55.7% (active).

In general, AC50 refers to the midpoint of the concentration-response curve, whichever way the signal moves. Consider `O=C1[C@H](CC[C@H](O)c2ccc(F)cc2)[C@@H](c2ccc(O)cc2)N1c1ccc(F)cc1`, for which, in [14], the z-score is -0.399 (inactive). Also, the compound was called inactive in assay [5]. The AC50 in [7] was 20900 nM (active). Also, the compound was classed as inactive in assay [9]. In addition, in assay [15], the SSMD is 0.185, the cell count worked out at 6580 and the plate-normalised HSF1 focus index was 1.01 (inactive).

In the case of `Cc1ccc(O)c([C@H](CCN(C(C)C)C(C)C)c2ccccc2)c1`, the z-score in [14] was -0.0447 (inactive).

As to `OCCN1C[C@H](O)[C@@H](O)[C@H](O)[C@H]1CO`, in assay [14], the z-score was -1.24 (inactive). The call in [5], in assay [16], in [12], in assay [17], in [7] and in assay [13] was inactive. The result in [8] and in assay [9] was inactive.

As for `CCS(=O)(=O)CCn1c([N+](=O)[O-])cnc1C`, in assay [1], the fluorescence slope change was 11.6% (inactive). For the same compound, in assay [14], the z-score is -0.45 (inactive).

For `C[C@]12C=CC(=O)C=C1CC[C@@H]1[C@@H]2C(=O)C[C@@]2(C)[C@H]1CC[C@]2(O)C(=O)CO`, the compound was classed as inactive in assay [5], in assay [16], in assay [12], in assay [17], in assay [6] and in [7]. In addition, the outcome in [13], in assay [8] and in assay [9] was inactive.

With `CC(=O)OCC[N+](C)(C)C`, the inclusion score in [11] worked out at 2.

In general, IC50 refers to the point on the concentration scale where inhibition reaches its midpoint. In the case of `COc1cc([C@@H]2c3cc4c(cc3[C@H](O)[C@H]3COC(=O)[C@H]23)OCO4)cc(OC)c1OC`, the AC50 in assay [5] was 41.7 nM (active); in assay [12], 74.3 nM (active); in [6], 29.5 nM (active); in assay [7], 46.8 nM (active); in [8], 29.5 nM (active). Besides, in assay [17], the result was inactive. Also, the IC50 in assay [9] is 52.5 nM (active).
